Bioassay records as filed in PubChem BioAssay.
HTR5A ag = counter-screen for OPRM1-OPRD1 agonists: human HTR5A agonism. P47898. HTR5A agonist assay, luminescence, cell-based. activation, % at 9.3 µM. 340,000 compounds, 0.61% hits; in the data active = activation mostly above about 9.5%, no sharp cut-off; inactive = mostly below about 7.6%;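 note: 0% = cells with vehicle only and 100% = reference agonist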
HTR5A inv ag = HTR5A inverse agonism, opioid heterodimer counter-screen. P47898. HTR5A cell line, luminescence. inhibition, % at 9.3 µM. 340,000 compounds, 0.083% hits. AID 504634; in the data active = inhibition mostly above about 23%, no sharp cut-off; inactive = mostly below about 18%;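 note: 0% = cells with DMSO and 100% = no-cell wells with DMSO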
MOR-DOR ag-1 = OPRM1-OPRD1 heterodimerization agonism; AID 504326; P35372+P41143; cells, luminescence; 340,000 compounds, 0.3% hits; activation, % at 9.3 µM;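 note: 0% = vehicle-treated cells and 100% = reference agonist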
Target sequence (P35372 whole entry, looked up): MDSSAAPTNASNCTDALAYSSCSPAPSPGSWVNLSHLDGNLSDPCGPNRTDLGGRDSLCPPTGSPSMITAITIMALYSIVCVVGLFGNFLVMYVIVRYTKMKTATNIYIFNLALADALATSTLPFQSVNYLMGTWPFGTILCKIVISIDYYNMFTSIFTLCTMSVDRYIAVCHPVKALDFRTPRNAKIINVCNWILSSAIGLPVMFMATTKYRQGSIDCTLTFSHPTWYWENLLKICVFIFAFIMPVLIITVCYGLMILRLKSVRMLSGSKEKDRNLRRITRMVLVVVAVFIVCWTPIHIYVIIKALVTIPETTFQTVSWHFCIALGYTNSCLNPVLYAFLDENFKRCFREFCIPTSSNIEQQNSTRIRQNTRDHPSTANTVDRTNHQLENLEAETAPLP
Target sequence (P41143 whole entry, looked up): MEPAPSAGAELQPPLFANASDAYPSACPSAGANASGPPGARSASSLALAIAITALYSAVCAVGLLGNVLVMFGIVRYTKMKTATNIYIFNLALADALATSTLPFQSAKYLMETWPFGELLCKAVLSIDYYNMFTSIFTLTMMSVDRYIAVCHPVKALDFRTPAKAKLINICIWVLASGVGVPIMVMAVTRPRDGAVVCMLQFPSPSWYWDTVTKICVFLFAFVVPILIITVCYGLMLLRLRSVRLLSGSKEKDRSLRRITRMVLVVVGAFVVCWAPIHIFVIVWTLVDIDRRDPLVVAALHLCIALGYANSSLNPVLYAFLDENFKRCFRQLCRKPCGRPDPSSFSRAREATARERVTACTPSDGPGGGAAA
OPRM1-OPRD1 inv = inverse agonist of human OPRM1-OPRD1 heterodimerization; P35372+P41143; cell-based MOR-DOR heterodimer luminescence, inverse agonism; inhibition, % at 9.3 µM; 340,000 compounds, 0.21% hits; AID 504357; in the data active = inhibition above about 22%, passing the limit was not always enough;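 note: 0% = cells with DMSO and 100% = wells without cells with DMSO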
MOR-DOR ag-2 = promotes OPRM1-OPRD1 heterodimerization in HTR5A counter-screen; U2OS counter-screen cells, complementation luminescence, 3 h; activation, % at 9.3 µM; shares compounds with HTR5A ag; AID 504913; 800 compounds, 13% hits
HTR5A ag conf = confirmation of human HTR5A agonists; AID 504915; 800 compounds, 17% hits; activation, % at 9.3 µM; HTR5A agonist cell assay, luminescence; shares compounds with HTR5A ag; in the data active = activation above about 17%;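 note: 0% = cells with vehicle only and 100% = full reference agonist response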
Active calls of the source: *. Hits are enriched below; roughly 1.1% of the tested compounds scored in any of these assays. Cut-off read from the data, not from the text of the source, unless noted: active = activation above about 18%; inactive = the rest.

`Cc1ccc(O)c(C(=O)/C=C/c2ccc3c(c2)OCCO3)c1` gave HTR5A ag 16*, HTR5A inv ag -38, MOR-DOR ag-1 -1, OPRM1-OPRD1 inv 5, MOR-DOR ag-2 3 and HTR5A ag conf 10.
For O=C(NCCc1c[nH]c2ccccc12)C(=O)NCC(c1ccco1)N1CCN(c2ccc(F)cc2)CC1 (stereo unspecified) the results were HTR5A ag 47*, HTR5A inv ag -166, MOR-DOR ag-1 0, OPRM1-OPRD1 inv 1, MOR-DOR ag-2 6 and HTR5A ag conf 56*.
`C=CCc1ccc(OCCOCCOc2ccccc2[N+](=O)[O-])c(OC)c1` gave HTR5A ag -1, HTR5A inv ag 16, MOR-DOR ag-1 0 and OPRM1-OPRD1 inv 0.
For COc1ccc(NS(=O)(=O)c2cccc3ccccc23)cc1 the results were HTR5A ag 3, HTR5A inv ag 0, MOR-DOR ag-1 2 and OPRM1-OPRD1 inv -10.
CCNC(=O)CN(C1CCCCC1)S(C)(=O)=O was read as HTR5A ag 5, HTR5A inv ag -12, MOR-DOR ag-1 2 and OPRM1-OPRD1 inv -11.
For Cc1ccc(-n2[nH]c(C)c(C=Nc3ccc4[nH]c(=O)[nH]c4c3)c2=O)cc1 the results were HTR5A ag 1, HTR5A inv ag -3, MOR-DOR ag-1 6 and OPRM1-OPRD1 inv -34.
Screening Cc1nn(-c2cccc(Cl)c2)c(Cl)c1/C=N/NC(=O)c1cccnc1 returned HTR5A ag -2, HTR5A inv ag -4, MOR-DOR ag-1 -3 and OPRM1-OPRD1 inv 15.
Screening O=C(Nc1ccc2c(c1)OCO2)N1CCN(Cc2ccco2)CC1 returned HTR5A ag 1, HTR5A inv ag -4, MOR-DOR ag-1 2 and OPRM1-OPRD1 inv -18.
Screening CC(C)C(=O)NCCc1nc2ccccc2n1CCCOc1ccc(Cl)cc1 returned HTR5A ag -4, HTR5A inv ag 12, MOR-DOR ag-1 0 and OPRM1-OPRD1 inv -1.
`O=C(O)c1ccc(NS(=O)(=O)c2cc(Cl)ccc2Cl)cc1` gave HTR5A ag 16*, HTR5A inv ag -9, MOR-DOR ag-1 -1, OPRM1-OPRD1 inv 5, MOR-DOR ag-2 3 and HTR5A ag conf 1.
Screening CC(=O)c1cccc(NC(=O)Cc2ccc3c(c2)CCCC3)c1 returned HTR5A ag 2, HTR5A inv ag -5, MOR-DOR ag-1 1 and OPRM1-OPRD1 inv -8.
`O=C(CCl)NC(=O)NC12CC3CC(CC(C3)C1)C2` gave HTR5A ag 10, HTR5A inv ag 7, MOR-DOR ag-1 0 and OPRM1-OPRD1 inv 1.
For CCOC(=O)N1CCc2c(sc(NC(=O)C3COc4ccccc4O3)c2C(N)=O)C1 (stereo unspecified) the results were HTR5A ag 44*, HTR5A inv ag -95, MOR-DOR ag-1 1, OPRM1-OPRD1 inv -3, MOR-DOR ag-2 2 and HTR5A ag conf 60*.
`CCOC(=O)C1(Cc2cccc(OC)c2)CCCN(Cc2cc(C(C)C)n[nH]2)C1` (stereo unspecified) gave HTR5A ag 16*, HTR5A inv ag -20, MOR-DOR ag-1 0, OPRM1-OPRD1 inv -1, MOR-DOR ag-2 3 and HTR5A ag conf 38*.
Screening CC(=O)NCCNC(=O)c1ccc(Cn2c(=O)[nH]c3ccsc3c2=O)cc1 returned HTR5A ag 3, HTR5A inv ag -10, MOR-DOR ag-1 -2 and OPRM1-OPRD1 inv 8.
`CCn1c(N2CCN(C(=S)NCCc3ccccc3)CC2)nc2ccccc21` gave HTR5A ag 31*, HTR5A inv ag -38, MOR-DOR ag-1 -1, OPRM1-OPRD1 inv 3, MOR-DOR ag-2 2 and HTR5A ag conf 30*.
For C=CCN(c1ccccc1)S(=O)(=O)c1cccc(C(=O)N2CCCC2)c1 the results were HTR5A ag 15*, HTR5A inv ag -41, MOR-DOR ag-1 0, OPRM1-OPRD1 inv 2, MOR-DOR ag-2 47* and HTR5A ag conf 3.
`CN(C)S(=O)(=O)c1ccc(NC(=O)COc2cccc3c2OC(C)(C)C3)cc1` gave HTR5A ag 24*, HTR5A inv ag -104, MOR-DOR ag-1 -1, OPRM1-OPRD1 inv 6, MOR-DOR ag-2 4 and HTR5A ag conf 46*.
`O=C(NCCc1ccccc1)C(c1cccs1)N(C(=O)c1csnn1)C1CC1` (stereo unspecified) gave HTR5A ag -2, HTR5A inv ag 5, MOR-DOR ag-1 -2 and OPRM1-OPRD1 inv 11.
`CN(CC(=O)NC1CCN(Cc2ccccc2)CC1)S(=O)(=O)c1ccc(Cl)cc1` gave HTR5A ag -2, HTR5A inv ag -15, MOR-DOR ag-1 0 and OPRM1-OPRD1 inv 0.
Screening Cc1coc2cc3oc(=O)c(CCC(=O)N4C[C@H]5C[C@@H](C4)c4cccc(=O)n4C5)c(C)c3cc12 returned HTR5A ag 26*, HTR5A inv ag -10, MOR-DOR ag-1 -2, OPRM1-OPRD1 inv 10, MOR-DOR ag-2 1 and HTR5A ag conf 51*.
Cn1cnc([N+](=O)[O-])c1S(=O)(=O)Nc1ccccc1 was read as HTR5A ag 0, HTR5A inv ag -1, MOR-DOR ag-1 -3 and OPRM1-OPRD1 inv 17.
Screening CC(C)c1ccc(-c2nnn(CCC#N)n2)cc1 returned HTR5A ag 0, HTR5A inv ag -1, MOR-DOR ag-1 -3 and OPRM1-OPRD1 inv 16.
`Cc1cc(C)nc(SCC(=O)N/N=C\c2sccc2C)n1` gave HTR5A ag 22*, HTR5A inv ag -48, MOR-DOR ag-1 0, OPRM1-OPRD1 inv 1, MOR-DOR ag-2 2 and HTR5A ag conf 22*.
Screening Cc1ccc(NC(=O)C2C3/C=C\CCCCC32)cc1C (stereo unspecified) returned HTR5A ag 20*, HTR5A inv ag -8, MOR-DOR ag-1 6, OPRM1-OPRD1 inv -36, MOR-DOR ag-2 6 and HTR5A ag conf 11.
Screening COc1cccc(NC(=O)CN(C)C(=O)/C=C/c2cn(-c3ccccc3)nc2-c2ccc(OC)c(OC)c2)c1 returned HTR5A ag -3, HTR5A inv ag 7, MOR-DOR ag-1 1 and OPRM1-OPRD1 inv -4.
`CC(C)(C)c1ccc(C(=O)O/N=C(\N)c2ccccn2)cc1` gave HTR5A ag 57*, HTR5A inv ag -138, MOR-DOR ag-1 9, OPRM1-OPRD1 inv -48, MOR-DOR ag-2 5 and HTR5A ag conf 4.
CN(C)c1ccc(CN(C(=O)COc2ccccc2)C2CCS(=O)(=O)C2)cc1 (stereo unspecified) was read as HTR5A ag 16*, HTR5A inv ag -39, MOR-DOR ag-1 -1, OPRM1-OPRD1 inv 3, MOR-DOR ag-2 3 and HTR5A ag conf 3.
Screening CCOc1ccc(C(=O)Nc2cccc(NC(=O)c3cccs3)c2)cc1[N+](=O)[O-] returned HTR5A ag -4, HTR5A inv ag -7, MOR-DOR ag-1 0 and OPRM1-OPRD1 inv -2.
`CS(=O)(=O)C1=C(O)C(=O)N(CCCC(=O)O)C1c1ccccc1F` (stereo unspecified) gave HTR5A ag 16*, HTR5A inv ag -43, MOR-DOR ag-1 0, OPRM1-OPRD1 inv 1, MOR-DOR ag-2 0 and HTR5A ag conf 7.
